Inconclusive results are not listed. Calls of active or inactive are those of the source. Calls come from the whole dose curve; as a rule, active = well fitted cell-killing curve with a large enough effect; inconclusive = small, poorly fitted or top-dose-only effect, or effect the other way; inactive = no such curve, though single readings can be large or run the other way. *1 amine or outer side, *2 acyl side, *3 side chain or, on linkers, in order; H or OH if unused. Where a SMILES comes first, the peptide text is derived from it. Bridges are numbered along the chain shown (N, C = ends). Roman numbers before positions name the chains, in order. [ ]: non-standard residue; d: D form. Actinocin(9to1) = Cc1c2oc3c(C)ccc(C(=O)[*:1])c3nc-2c(C(=O)[*:2])c(N)c1=O; NMeV = CN[C@H](C(=O)O)C(C)C; Sar = CNCC(=O)O
Potency is the fitted concentration of half-maximal effect.

The test system of the experiment is CAOV3. The experiment in a line: Confirmatory qHTS for gynecologic anti-cancer compounds from libraries of approved drugs and bioactive compounds. Note: nearly all actives have a fitted effect of over 55% in size. Particulars: gynecologic cancer cell panel viability, ATPlite luminescence, 48 h; series mostly up to 57.6 µM. Put shortly: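 Cells (1,000/well) were plated, left 16 h at 37 C/5% CO2, then given compound at 11 concentrations (1:3) from 57.5 uM to 0.977 nM for 48 h. ATPlite luminescence after 15 min at room temperature gave IC50 values.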
In general terms: qHTS replaces the single test concentration by a dilution series.
With `Cc1cc(Nc2nc(N[C@@H](C)c3ncc(F)cn3)ncc2Cl)n[nH]1`, the Potency is 7.69 µM (active). For the molecule `S=c1nc[nH]c2nc[nH]c12`, the Potency was 0.769 µM (active). As for `Cc1ccc(C(=O)Nc2ccc(Oc3cc4cnn(C)c4cc3-c3cn[nH]c3)c(F)c2)c(=O)n1-c1ccc(F)cc1`, the Potency is 6.85 µM (active). For `CC(C)C[C@H](NC(=O)[C@H](CCc1ccccc1)NC(=O)CN1CCOCC1)C(=O)N[C@@H](Cc1ccccc1)C(=O)N[C@@H](CC(C)C)C(=O)[C@@]1(C)CO1` the value was 3.06 µM (active). Under `COc1c(C)c2c(c(O)c1C/C=C(\C)CCC(=O)OCCN1CCOCC1)C(=O)OC2` stands “inactive”. Turning to `Cn1cc(-c2[nH]c3cc(NC(=O)[C@H](N)C4CCCCC4)cc4c3c2C=NNC4=O)cn1`, the Potency is 3.85 µM (active).

With `CCCCc1oc2ccccc2c1C(=O)c1cc(I)c(OCCN(CC)CC)c(I)c1`, the Potency is 79.4 µM (active). Under `Cc1ccccc1C(OCCN(C)C)c1ccccc1` (stereo unspecified) stands “inactive”. Under `Nc1ccn([C@@H]2O[C@H](CO)[C@@H](O)C2(F)F)c(=O)n1` stands 0.217 µM (active); under `C#C[C@]1(O)CC[C@H]2[C@@H]3CCC4=CC(=O)CC[C@@H]4[C@H]3CC[C@@]21CC`, “inactive”. For `Cc1c2oc3c(C)ccc(C(=O)N[C@@H]4C(=O)N[C@H](C(C)C)C(=O)N5CCC[C@H]5C(=O)N(C)CC(=O)N(C)[C@@H](C(C)C)C(=O)O[C@@H]4C)c3nc-2c(C(=O)N[C@@H]2C(=O)N[C@H](C(C)C)C(=O)N3CCC[C@H]3C(=O)N(C)CC(=O)N(C)[C@@H](C(C)C)C(=O)O[C@@H]2C)c(N)c1=O` (I: T[dV]P[Sar][NMeV] / II: T[dV]P[Sar][NMeV]; ester I:1-I:C, II:1-II:C; linker I:N-II:N via Actinocin(9to1)) the value was 0.344 µM (active).
